IL1B secr inh: blocks inflammasome-driven IL-1 beta release; activity change, % at 57.5 µM; THP-1 LPS/ATP IL-1B secretion, AlphaLISA, 16 h; hits give low values; 360,000 tested, 4.7% active; in the data active = activity change below about -50%; inconclusive = mostly about -30% to -49%
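THP-1 cells pretreated 1 hr with compounds (up to 57.5 uM final), then stimulated with LPS (250 ng/mL final) plus ATP (1.25 mM final); secreted IL-1B measured by AlphaLISA after 16 hr, decreased signal indicating inhibition.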
HT1080 IDH1KD tx: HT-1080 IDH1 knockdown cell toxicity (counter line); Potency, µM (highest dose often 46.1 µM), without a hit: at the highest dose activity, negative = toxicity, most hits filed as cytotoxic; HT-1080 IDH1 knockdown viability, ATP luminescence, 48 h; AID 686971; 360,000 tested, 2% active;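 also: potency is read from the fitted curve at half-maximal effect; 0% = DMSO wells and -100% = cell-free medium wells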
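Knockdown cells (IDH1KD HT-1080) received compounds 2 h after plating at 750 cells/well and were kept 48 h at 37 °C in 5% FBS RPMI. A CellTiter-Glo luminescence read gave % activity for curve fitting.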
TDP1 cell CPT: DT40-hTDP1 cell growth loss with CPT; chicken DT40 Tdp1-/-;hTDP1 cells + 20 nM CPT, ATP luminescence, 48 h; Potency, µM (series often up to 46.2 µM), for the others: at the top dose activity change, negative = growth inhibition, actives largely listed as inhibitors; 420,000 tested, 12% active; also: potency is read from the fitted curve at half-maximal effect; nearly all actives have a fitted effect of over 55% in size
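Chicken DT40 Tdp1-/- cells stably complemented with human TDP1 were seeded at 400 cells/well in medium containing 20 nM camptothecin, exposed to pin-transferred compounds, and grown at 37 °C for at least 48 hr. Viability was read as ATP luminescence.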
HT1080NT lethal: kills 2HG-producing HT-1080-NT fibrosarcoma cells; HT-1080-NT fibrosarcoma viability, CellTiter-Glo ATP luminescence, 48 h; Potency, µM (top dose mostly 46.1 µM), for the others: top-dose activity, negative = less viability, hits mostly cytotoxic; 360,000 tested, 1.6% active;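 also: NT is the 2HG producing partner of a matched IDH1 knockdown line; potency is read from the fitted curve at half-maximal effect; 0% = DMSO-treated cells and -100% = media-only wells without cells; nearly all actives have a fitted effect of over 55% in size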
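Viability by CellTiter-Glo luminescence after 48 h compound exposure at 37C of HT-1080-NT cells (750/well, RPMI, 5% FBS). % activity scaled between DMSO wells and medium-only wells, then curve-fitted and categorized by curve class.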
DT40 TDP1 no CPT: qHTS for Inhibitors of human tyrosyl-DNA phosphodiesterase 1 (TDP1): qHTS in cells in absence of CPT; DT40 Tdp1-/- hTDP1 cells, no CPT, ATP luminescence, 48 h; Potency, µM (series often up to 46.2 µM), inactives show at the highest dose activity change, negative = growth inhibition, most hits filed as inhibitors; 420,000 tested, 15% active; also: potency is read from the fitted curve at half-maximal effect; nearly all actives have a fitted effect of over 55% in size
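No-CPT arm: Tdp1-/-;hTDP1 DT40 cells (400/well) plus compounds, incubated ≥48 hr at 37 °C. Readout CellTiter-Glo luminescence.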
Numbers without * were called inactive; u = inconclusive; x = no result shown; ! = repeats disagree; [ ] = dose if it differs, or a comment. The list is not random: actives were taken first. Their share in the collection is about 19%. Unless noted, calls follow the shape of the dose curve; as a rule, active = well fitted curve in the direction sought with a large enough effect; inconclusive = small, poorly fitted or top-dose-only effect, or another doubt; inactive = no such curve, though single readings can be large; an effect the other way counts as inactive or inconclusive. Unless noted, % is scaled to controls: 0 for no effect and ±100 for the full control effect.

SMILES	IL1B secr inh	HT1080 IDH1KD tx	TDP1 cell CPT	HT1080NT lethal	DT40 TDP1 no CPT
CCCN1CCC2(CC1)NC(C(=O)O)Cc1c2[nH]c2ccccc12 (stereo not given)	1.6	-13.2%	-1.6%	-0.2%	8.0%
CC(=NNC1=NCCN1)c1cn(C2=NCCN2)nc1C	-9.8	6.2%	-26.8%	16.0%	-15.9%
COc1ccc(OC)c(NC2=NC3(CCCCC3)N=C(N)N2)c1	-11.3	-21.6%	-2.0%	-14.6%	-7.9%
Cc1nn(CC(=O)N2c3ccccc3NC(=O)C2(C)C)c(C)c1[N+](=O)[O-]	-8.7	-4.6%	-9.8%	-3.1%	u
C#CC[N+](CC)(CC)CC#Cc1cccc(Cl)c1	-4.1	-14.7%	u	-7.9%	u
S=C(NCCc1ccc(Cl)cc1)Nc1ccc(Cl)cc1Cl	-78.7*	u	u	u	u
CC1(C(=O)NCc2ccccc2Br)CCN1Cc1ccccc1OC(F)F (stereo not given)	-54.0*	u	u	u	23.1µM*
CCN(CC)CCN(C)C(=O)c1ccc(-c2ccccc2)nc1N(C)C	x	x	-2.2%[9.04 µM]	x	-16.9%
O=c1c(Cc2ccc(Cl)cc2)c(O)ccn1Cc1cccc(Cl)c1	32.8	-23.1%	-11.1%	-14.1%	u
O=C(NC1=C(Nc2ccc(Cl)cc2)C(=O)c2ccccc2C1=O)c1ccccc1	u	-17.3%	23.1µM*	u	16.4µM*
O=C(Nc1ccccc1NC(=O)c1c(F)c(F)c(F)c(F)c1F)c1c(F)c(F)c(F)c(F)c1F	-107.9*	u	-6.9%	u	-23.5%
Cn1c(SCc2ccc(F)cc2)nc2ccc(C(=O)NCc3ccccc3)cc21	x	x	-25.7%	x	-20.1%
O=C(Nn1nnnc1Nc1ccccc1)C12CC3CC(CC(C3)C1)C2	-5.1	u	u	u	u
CCN1CCCC1CNCC(O)COc1ccc(C(C)(C)C)cc1C (stereo not given)	u	u	6.51µM*	-27.6%	5.8µM*
CN1CCC(=NNc2ncnc3sc4c(c23)CCCC4)CC1	-7.1	-11.9%	16.4µM*	-2.7%	20.6µM*
COc1ccc(OC)c(NC(=O)c2ccccc2N(Cc2ccccc2)S(C)(=O)=O)c1	u	0.3%	14.6µM*	-0.7%	u
CCc1cccc(NC(=O)CSc2ncc3c(n2)-c2ccccc2N(CC)S3(=O)=O)c1	x	x	-31.5%	x	-29.9%
COc1ccc(C(CCNCc2ccc(OC(C)C)cc2)C(C)C)cc1 (stereo not given)	x	u	4.61µM*	u	6.51µM*
O=c1cc(Br)c(O)c(Br)cc1Br	u	14.7%	u	8.9%	18.4µM*
COc1ccc(N2CCN(C(=O)c3cn(C)c4ccc(S(=O)(=O)N(C)C5CCCCC5)cc4c3=O)CC2)cc1	x	x	-4.8%	x	-4.3%
Cc1ccc(C(=O)Nc2ccc(Nc3ccccc3)cc2)cc1C	-68.9*	u	20.6µM*	-29.7%	20.6µM*
CCCCCCn1c(C(C)O)nc2ccccc21 (stereo not given)	34.5	-4.5%	u	-6.0%	u
NC(=O)COc1ccc(-n2cnnn2)cc1	-2.7	0.9%	-2.4%	4.4%	5.3%
COc1ccc(-c2ccc(C(=O)NC3CCCCC3)c3occc23)c(C)c1	-27.9	u	20.6µM*	u	18.4µM*
Cc1c(CNC2CCCCC2)c(C(=O)O)c(C)n1Cc1c(F)cccc1Cl	x	x	-8.4%	x	-27.1%
SMILES	IL1B secr inh	HT1080 IDH1KD tx	TDP1 cell CPT	HT1080NT lethal	DT40 TDP1 no CPT
C=CCOC(=O)C1=C(C)OC(N)=C(C#N)C1c1c(C)nn(-c2ccccc2)c1Cl (stereo not given)	-12.5	-2.4%	u	0.7%	9.2µM*
COCCCN(CC(=O)Nc1ccc(F)cc1)S(=O)(=O)c1cccs1	-6.0	-2.2%	3.6%	-1.4%	-20.8%
c1ccc2sc(C3CCN(Cc4nnnn4Cc4ccc5c(c4)OCO5)CC3)nc2c1	-4.1	-3.8%	u	-2.8%	18.4µM*
COc1ccccc1C(=O)NNC(=O)C(=O)NC1CCCCC1	13.1	-14.0%	20.6µM*	-16.6%	u
CCC(C(=O)Nc1ccc2[nH]ncc2c1)c1ccccc1 (stereo not given)	6.9	-15.5%	-9.8%	3.3%	-8.2%
CCOC(=O)c1cnn(C)c1NC(=O)c1ccc([N+](=O)[O-])cc1	25.6	13.7%	-1.1%	10.3%	-17.4%
COc1ccc(C(=O)N2CCc3cc(OC)c(OC)cc3C2COc2ccccc2OC)cc1 (stereo not given)	x	x	16.4µM*	x	29.1µM*
CCCCn1c(N)c(N(CCC(C)C)C(=O)c2ccc([N+](=O)[O-])s2)c(=O)[nH]c1=O	53.0	-14.3%	23.1µM*	-16.5%	u
CC1(C(=O)Nc2ccc3nc[nH]c3c2)CCN1C(=O)C/C=C/c1ccccc1 (stereo not given)	-20.7	9.6%	u	1.1%	u
CCCCCC(=O)N(O)C1CC(=O)N(c2ccccc2)C1=O (stereo not given)	-26.0	-24.5%	3.26µM*	-18.3%	4.61µM*
O=Cc1ccc(I)cc1	x	x	1.58µM*	x	3.98µM*
CC(C)CNC(=O)c1cccc2c(-c3cccc(C(N)=O)c3)coc12	-19.0	-26.1%	23.1µM*	-3.0%	u
CC1(C(=O)NCCc2c[nH]c3ccccc23)CCN1Cc1csc2ccccc12 (stereo not given)	23.0	-10.7%	0.1%	13.3%	-1.7%
Cn1c(NCc2cccnc2)nc2cc(-c3cccc(C(F)(F)F)c3)sc2c1=O	2.1	11.5%	u	-6.2%	u
CCOC(=O)CSc1nc(-c2ccccc2)cc(C(F)(F)F)c1C#N	x	x	-9.9%	x	-11.1%
CC1CC(C)(C)CC2(C1)NC(=O)N(CC(=O)OCC(=O)Nc1cc(S(=O)(=O)N3CCCCC3)ccc1Cl)C2=O (stereo not given)	1.0	3.3%	2.3%	3.1%	0.1%
NC(=O)c1cc(-c2csc(NCCc3ccccc3)n2)ccc1O	-22.6	-22.4%	u	-29.3%	u
CC(C)(C)C1CCC(=O)N(CCSc2ccccc2)CC1 (stereo not given)	119.9	-4.7%	u	-4.6%	u
CC(=O)N1CCN(c2ccccc2NC(=O)c2cc(Br)ccc2Cl)CC1	-4.5	-1.2%	-25.3%	-5.5%	u
c1nc(NCCN2CCOCC2)c2c3c(sc2n1)CCCCC3	-2.8	5.8%	-8.4%	0.6%	-15.9%
Cc1ccccc1NC(=O)Nc1cccs1	5.5	-0.5%	u	0.2%	u

From PubChem BioAssay
